From PubChem
In the library only some 3.8% were active in any assay of this set; here they are far more common.
MBNL1 CUG block = inhibitors of human MBNL1 binding to CUG repeat RNA. Q9NR56. TR-FRET MBNL1-His/biotin-(CUG)12 binding, 665/545 ratio. Potency, µM (doses to about 57.5 µM), for inactives: at the top dose activity change, negative = inhibition, usual class: inhibitors. hit rate 0.036% among 280,000; active = well fitted inhibition curve with a large enough effect in the signal ratio, with a control signal flat, not every such curve was filed as active; inconclusive = small, poorly fitted or top-dose-only effect, or effect the other way, or a change in a side signal; inactive = no such curve, though single readings can be large or run the other way; the % refers to the signal ratio; also: potency is read from the fitted curve at half-maximal effect; % is scaled to controls: 0 for no effect and ±100 for the full control effect
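Compound titration spanned 92 nM–58 uM against the MBNL1-His/biotin-(CUG)12 complex. After 60 min at room temperature with 5 nM streptavidin-XL665 and 0.055 ng/ul terbium anti-His, ratiometric 665/545 nm emission (Ex 340 nm) normalized to controls.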
VDR inh = blocks the human vitamin D receptor. P11473. VDR-SRC2-3 peptide fluorescence polarization, 2 h. Potency, µM, for the others: max response, negative = inhibition, most hits filed as inhibitors. hit rate 0.93% among 400,000; also: potency is read from the fitted curve at half-maximal effect; % is scaled to controls: 0 for no effect and ±100 for the full control effect
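Fluorescence polarization assay of small-molecule disruption of VDR binding to coregulator peptide SRC2-3. Compounds and controls pin-transferred, then read after 2 h incubation at ambient room temperature.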
CBFb-RUNX1 inh = blocks binding between human CBF-beta and RUNX1; Q01196+Q13951; AlphaScreen CBFb-His/RUNX1-biotin binding, biochemical; Potency, µM (top dose mostly 59.8 µM), without a hit: at the highest dose activity, negative = inhibition, actives largely listed as inhibitors; 230,000 tested, under 10 active; also: % of control where 0% means no effect
Target sequence (Q01196 whole entry, looked up): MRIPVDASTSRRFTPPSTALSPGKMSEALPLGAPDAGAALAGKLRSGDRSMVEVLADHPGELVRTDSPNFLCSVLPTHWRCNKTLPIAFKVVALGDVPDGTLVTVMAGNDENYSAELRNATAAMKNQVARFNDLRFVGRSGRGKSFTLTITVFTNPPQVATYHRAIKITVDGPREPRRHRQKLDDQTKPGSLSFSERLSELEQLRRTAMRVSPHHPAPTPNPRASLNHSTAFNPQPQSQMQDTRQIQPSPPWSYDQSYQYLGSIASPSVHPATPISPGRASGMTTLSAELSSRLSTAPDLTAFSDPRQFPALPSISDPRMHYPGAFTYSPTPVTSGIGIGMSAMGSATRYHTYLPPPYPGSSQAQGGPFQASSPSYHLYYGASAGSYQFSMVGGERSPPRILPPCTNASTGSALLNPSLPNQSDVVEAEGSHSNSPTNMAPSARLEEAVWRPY
Target sequence (Q13951 whole entry, looked up): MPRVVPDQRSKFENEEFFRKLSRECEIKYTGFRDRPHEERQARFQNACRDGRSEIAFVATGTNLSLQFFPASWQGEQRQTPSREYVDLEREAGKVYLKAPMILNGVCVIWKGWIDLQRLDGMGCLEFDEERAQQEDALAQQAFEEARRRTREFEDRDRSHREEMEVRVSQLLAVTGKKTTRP
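Proteins preincubated together for 20 min at RT before compound addition; 15 min later, nickel and streptavidin beads were added and left 90 min prior to AlphaScreen measurement.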
KCNH2 WT inh = inhibitors of human wildtype KCNH2 potassium channel. Q12809. U2OS, BacMam KCNH2, thallium flux FluxOr; stronger effect = lower value. activity change, % at 1.84 µM. hit rate 0.37% among 340,000;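 active = maximum activity change below -70%; inconclusive = maximum activity change between -70% and -50%; inactive = maximum activity change above -50%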; also: % is scaled to controls: 0 for no effect and ±100 for the full control effect
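U2OS cells transduced with wild-type KCNH2 virus are loaded with FluxOr dye for 45 min, and thallium flux is measured in kinetic reads before and after stimulation buffer. Rate constants are normalized to DMSO controls.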
PLK1 PBD block = blocks phosphopeptide binding to human PLK1 polo-box domain | Plk1 PBD binding of FITC phosphopeptide, fluorescence polarization | Potency, µM, inactives show max response, negative = inhibition, actives largely listed as inhibitors | hit rate 2.8% among 360,000 | AID 720504; also: potency is read from the fitted curve at half-maximal effect; series mostly up to about 57 µM; % is scaled to controls: 0 for no effect and ±100 for the full control effect; nearly all actives have a fitted effect of over 65% in size
KCNH2 3.1 block = blocks the human KCNH2 3.1 channel isoform; activity change, % (tested at about 1.8 µM); hit rate 0.95% among 340,000; U2OS KCNH2 3.1, thallium flux FluxOr; stronger effect = lower value; AID 720553;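 active = maximum activity change below -70%; inconclusive = maximum activity change from -70% to -50%; inactive = maximum activity change above -50%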;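 also: thallium influx rate constant from kinetic fluorescence after stimulation buffer; % is scaled to controls: 0 for no effect and ±100 for the full control effect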
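We transduce U2OS cells with the mutant 3.1 virus, culture them overnight, load FluxOr with Red40 quencher for 45 min, then add stimulation buffer and read kinetically for 2 min to derive a normalized rate constant.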
Starred values were filed as active, the others as inactive; ? = inconclusive; / = not tested or not shown; ! = not active in a repeat; [ ] = another dose, or the depositor's remark. Unless noted, calls follow the shape of the dose curve; as a rule, active = well fitted curve in the direction sought with a large enough effect; inconclusive = small, poorly fitted or top-dose-only effect, or another doubt; inactive = no such curve, though single readings can be large; an effect the other way counts as inactive or inconclusive.

SMILES	MBNL1 CUG block	VDR inh	CBFb-RUNX1 inh	KCNH2 WT inh	PLK1 PBD block	KCNH2 3.1 block
COc1ccc(S(=O)(=O)N2CCN(Cc3ccc(Cl)cc3)CC2)cc1	-5%	10%	8%	6	-1%	-1
CN(C)c1ccc(-c2cc(Nc3ccc(F)cc3)ncn2)cc1	/	45µM*	/	/	/	/
O=C(CNC(=O)c1ccccc1)NCCCSc1ccccc1	/	9%	/	-4	1%	-4
COc1cc(/C=N/Nc2nncn2N)ccc1OCc1c(C)no[n+]1[O-]	/	1%	6%	3	2%	-3
O=C(Oc1ccc(N(Cc2cccs2)C2=NS(=O)(=O)c3ccccc32)cc1)c1ccc(Cl)cc1	-11%	-11%	-13%	?	-14%	-99*
CCOc1cc(N2CCOCC2)c(OCC)cc1NC(=O)c1cccc(N(C)C)c1	/	11%	-15%	3	4%	6
O=C(c1cc2cc(Br)ccc2o1)N1CCCC1	-2%	?	7%	0	27µM*	-4
COc1cccc(-n2nnnc2SCC(=O)Nc2ccc(C(C)=O)cc2)c1	21%	?	3%	-12	24µM*	5
CCn1c(N2CCC(Cc3ccccc3)CC2)nc2c1c(=O)[nH]c(=O)n2C	11%	-12%	-8%	-1	30µM*	-3
CCOc1ccccc1Nc1ccc2cc(S(=O)(=O)N3CCCCC3)ccc2n1	/	9%	/	/	/	/
Cc1ccccc1NC(=O)c1c(C)nc(SCC(=O)OCc2ccccc2)c(C#N)c1-c1ccc(F)cc1	76%	-7%	28%	1	-6%	-114*
C(/Oc1ccccc1)=C1\Nn2c(nnc2-c2cc(-c3ccccc3)n[nH]2)S1	/	5%	/	/	/	/
COc1c2c(cc3c1C(c1c(O)c4ccccc4oc1=O)N(C)CC3)OCO2 (centres undefined)	/	2%	-6%	/	/	/
COc1cc(C(=O)NCC(c2ccc3c(c2)OCO3)N2CCOCC2)cc(OC)c1OC (centres undefined)	/	-4%	/	/	/	/
CCOC(=O)C1(Cc2ccc(Cl)cc2)CCN(C2CCC2)CC1	4%	-4%	/	8	-3%	-4
N#Cc1c(-c2ccccc2)cc(-c2ccccc2)nc1SCCC(=O)O	14%	?	/	-8	21µM*	3
CC(=O)c1ccc(N2CCN(S(=O)(=O)c3cc4c(cc3C)NC(=O)CO4)CC2)cc1	32%	-21%	/	45	-8%	10
Cc1ccc(CN2C3CCCC2CC(NC(=O)c2ccc(F)cc2)C3)cc1 (centres undefined)	-4%	-26%	/	?	7%	-80*
Cc1cc(C(=O)OCC(=O)NC2CCCCC2)c(C)o1	-4%	1%	-2%	2	-9%	6
O=C1C=CC(=O)N1c1ccccc1N1C(=O)C=CC1=O	/	3.2µM*	/	-135*	1.5µM*	-193*
CCN1CCN(CCCN(Cc2ccco2)C(=S)Nc2ccc(C)c(Cl)c2)CC1	-4%	-9%	-9%	50	-16%	-39
N#CC(C#N)=C(N)/C(C#N)=C/c1ccc2[nH]ccc2c1	/	50µM*!	1%	/	/	/
O=[N+]([O-])c1ccc(OCCCCN2CCc3ccccc3C2)cc1	?	-5%	/	-16	-14%	-71*
O=C(Nc1ccc(Cl)cc1N1CCOCC1)C1CCCCC1	-6%	-12%	/	-2	-10%	-15
CCCCOc1ccc(C2(C)NC(=O)NC2=O)cc1 (centres undefined)	1%	25µM*	/	-1	7.5µM*	7
SMILES	MBNL1 CUG block	VDR inh	CBFb-RUNX1 inh	KCNH2 WT inh	PLK1 PBD block	KCNH2 3.1 block
CC1CCN(C(=O)CSc2c(C(C)C)cnc3c2c(=O)n(C)c(=O)n3C)CC1	/	1%	/	/	/	/
CC1=CC(=O)C2C(C)(C)CCC[C@@]2(C)[C@@]1(O)CCc1ccoc1 (some centres undefined)	/	50µM*	/	/	/	/
O=C(O)c1cnc2ccccc2n1	?	?	-1%	-12	27µM*	5
CN1CCN(C(=O)/C(=C/c2cn(C)c3ccccc23)NC(=O)c2ccccc2)CC1	16%	5%	/	-10	-20%	3
FC(F)c1nc2ccccc2[nH]1	23%	15%	-13%	1	-12%	0
COc1cccc(CN2CCN(Cc3cccc4nonc34)CC2CCO)c1 (centres undefined)	5%	-28%	1%	16	17µM*	-29
CCOc1ccc(S(=O)(=O)NCC(c2cccs2)S(=O)(=O)c2ccc(C)cc2)cc1 (centres undefined)	/	1%	/	/	/	/
CC1CC(C)(C)NC(C)c2ccccc21 (centres undefined)	3%	12%	3%	-1	-1%	-15
Cc1cccc(COc2ccc(/C=N/NC(=O)c3nnn(-c4nonc4N)c3C)cc2)c1	2%	?	/	1	21µM*	1
CCC(CC)c1nnc(NC(=O)C2CC(=O)N(CCc3ccc(F)cc3)C2)s1 (centres undefined)	1%	79µM*	/	0	24µM*	-4
COC(=O)c1cc(=O)nc(NN=C2CCCCC2)s1	/	/	/	/	-5%	/
CC(=O)NNC(=S)Nc1cc(S(=O)(=O)N(C)C)ccc1C	?	-6%	-21%	-8	-6%	7
CCOc1ccccc1NC(=S)NC(=O)C1CCCCC1	-12%	4%	/	-6	-10%	2
COc1ccccc1NC(=O)CN1CCN(c2ccccn2)CC1	4%	-7%	7%	-1	-1%	8
COc1ccc(CNC(=O)CCC2N=C3c4ccccc4N=C(SCc4ccccc4F)N3C2=O)cc1 (centres undefined)	/	6%	/	/	/	/
CCCCCn1c(SCCc2ccccc2)nc2c1c(=O)[nH]c(=O)n2C	5%	7%	7%	8	-9%	-11
CC[C@H](C)[C@H](NC(=O)[C@H](CC(C)C)NC(=O)[C@H](CO)NC(=O)[C@H](CCC(=O)O)NC(=O)[C@H](CC(C)C)NC(=O)[C@H](Cc1ccc(O)cc1)NC(=O)[C@H](CCCCN)NC(=O)[C@H](CCCCN)NC(=O)[C@H](C)NC(=O)[C@H](CO)NC(=O)[C@H](CC(C)C)NC(=O)[C@H](CCC(N)=O)NC(=O)CNC(=O)[C@H](CC(C)C)NC(=O)[C@H](CC(C)C)NC(=O)[C@H](CCCNC(=N)N)NC(=O)[C@H](CO)NC(=O)[C@H](Cc1ccccc1)NC(=O)[C@H](CC(=O)O)NC(=O)[C@H](CO)NC(=O)[C@@H](NC(=O)[C@H](Cc1ccccc1)NC(=O)[C@@H](NC(=O)CNC(=O)[C@H](CC(=O)O)NC(=O)[C@H](C)NC(=O)[C@@H](N)Cc1cnc[nH]1)C(C)C)[C@@H](C)O)C(N)=O	/	0%	16%	/	/	/
CSC1=NCCN1C(=O)c1ccc(S(=O)(=O)N(C)C)cc1	1%	-21%	-7%	-2	27µM*	8
COc1ccc(N(C(=O)COc2c(C)cccc2C)S(=O)(=O)c2ccc(Cl)cc2)cc1	/	16%	/	/	/	/
O=C(Nc1sc2c(c1C(=O)NCc1ccccc1)CCCC2)c1cc(=O)c2ccccc2o1	/	-14%	/	/	/	/
COc1cc(NC(=O)CCc2nnc3ccc(N4CCN(c5cccc(OC)c5)CC4)nn23)cc(OC)c1	0%	-7%	/	5	4%	-47
